# Measured values: the supplement of paper PMC6555819
# Key:
# Assay in all cases: PBM binding z-score (relative to random genomic background probes); higher = stronger binding; sequences stand for … in GC…GCGATTGACAGCGTAGAATGAAGG
# [1] = tested on: PPARg:RXRa DBDmut IVT, anti-RXR (DBD mutation: RXRa K156A/R161A, NR concentration 270 nM, RXRa partner concentration 90 nM)
# Procedure, shortened: (§1)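 The probes on custom Agilent 4×180K protein-binding microarrays were double-stranded, with 34-nt variable regions bearing direct-repeat seeds, single-nucleotide variants, half-site ablations and random human genomic background sequences. Incubation lasted 1 h with ligand-free nuclear receptor dimers in PBS pH 7.4, 2% milk, 0.02% Triton X-100, 1 mM DTT, 0.2 mg/mL BSA and 0.4 mg/ml salmon testes DNA. Antibodies against each partner (one per run) detected bound dimers, and fluorescence scans were regression-normalized. Binding z-scores take the random background probes as reference.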
# [2] = tested on: PPARg:RXRa IVT, anti-PPARg (NR concentration 270 nM, RXRa partner concentration 90 nM)
# Procedure, shortened: as §1
# [3] = tested on: PPARg DBDmut:RXRa IVT, anti-PPARg (DBD mutation: PPARg1 K132A/R137A, NR concentration 270 nM, RXRa partner concentration 90 nM)
# Procedure, shortened: as §1
# [4] = tested on: PPARg DBDmut IVT, anti-PPARg (DBD mutation: PPARg1 K132A/R137A, NR concentration 270 nM)
# Procedure, shortened: as §1
# [5] = tested on: PPARg homodimer (NR concentration 180 nM)
# Procedure, shortened: as §1
# [6] = tested on: PXR:RXRa (NR concentration 270 nM, RXRa partner concentration 90 nM)
# Procedure, shortened: as §1
# [7] = tested on: PXR homodimer (NR concentration 270 nM)
# Procedure, shortened: as §1
# [8] = tested on: RARa:RXR (NR concentration 270 nM, RXRa partner concentration 90 nM)
# Procedure, shortened: as §1
# [9] = tested on: RARa homodimer (NR concentration 270 nM)
# Procedure, shortened: as §1
# [10] = tested on: RARb:RXRa (NR concentration 270 nM, RXRa partner concentration 90 nM)
# Procedure, shortened: as §1
# [11] = tested on: RARb homodimer (NR concentration 270 nM)
# Procedure, shortened: as §1
# [12] = tested on: RARg:RXRa (NR concentration 270 nM, RXRa partner concentration 90 nM)
# Procedure, shortened: as §1
# [13] = tested on: RARg homodimer (NR concentration 270 nM)
# Procedure, shortened: as §1
# [14] = tested on: RXRa DBDmut IVT, anti-RXR (DBD mutation: RXRa K156A/R161A, NR concentration 90 nM)
# Procedure, shortened: as §1
# [15] = tested on: RXRa homodimer (NR concentration 180 nM)
# Procedure, shortened: as §1
# [16] = tested on: THRa:RXRa (NR concentration 90 nM, RXRa partner concentration 90 nM)
# Procedure, shortened: as §1
# [17] = tested on: THRa homodimer (NR concentration 90 nM)
# Procedure, shortened: as §1
# [18] = tested on: VDR homodimer (NR concentration 270 nM)
# Procedure, shortened: as §1
Sequence,PBM binding z-score [1],PBM binding z-score [2],PBM binding z-score [3],PBM binding z-score [4],PBM binding z-score [5],PBM binding z-score [6],PBM binding z-score [7],PBM binding z-score [8],PBM binding z-score [9],PBM binding z-score [10],PBM binding z-score [11],PBM binding z-score [12],PBM binding z-score [13],PBM binding z-score [14],PBM binding z-score [15],PBM binding z-score [16],PBM binding z-score [17],PBM binding z-score [18]
ATCTCTAGGTAAGACTCAGTTCACTGAAGAACGC,1.88,1.2,0.951,1.23,0.997,1.71,1.12,1.01,0.789,0.577,0.746,0.678,0.541,0.822,0.497,1.29,0.792,2.32
ATCTCTAGTTAAAAGTTCAGTGAATCCCGAGGAT,0.0721,0.398,0.853,1.16,1.56,1.9,2,1.03,1.8,2.2,2.34,1.3,1.76,0.966,0.844,0.672,0.242,2.12
ACTATTAGTTGAGACGAGTGCAACCGATAGGTTG,0.000618,0.0242,0.728,0.584,0.204,1.96,0.737,0.0877,-0.0239,0.0996,-0.322,0.00696,0.277,0.58,0.199,0.501,-0.775,1.49
CCTGCTAGGTCATGGTTAGCTAATCTACAGTATG,4.51,3.71,1.31,0.491,3.42,1.38,-0.137,2.44,-0.015,3.65,2.79,4.02,4.34,1.43,2.52,2.99,1.03,-0.043
GCTGCGAGGTCAGGTTGGTCAGCTAACGGGTACG,1.82,2.38,-0.42,-0.641,2.28,3.29,0.452,3.39,0.367,4.51,3.93,4.9,5.27,3.04,4.52,3.7,2.31,2.88
TCTTGTAGATCAAGCAGGTTAAGACAGCCTGAGT,1.59,0.85,0.703,0.0402,-0.449,0.414,0.135,0.668,-0.0996,0.151,0.295,-0.0241,-0.105,0.547,0.368,0.23,-0.66,-0.155
GCATATAGGTAATACAATGTGAAAGTCCGATTGT,4.03,2.5,1.42,1.13,0.581,0.112,0.544,0.557,0.819,0.0649,-0.3,0.415,0.478,0.58,0.305,0.425,-0.105,0.523
TCATATAGGTCAACAGGTGAAAGTCCGTAAGTTA,7.13,7.59,3.03,1.96,3.88,3.49,1.08,4.84,2.3,4.83,4.07,6.14,6.02,2.48,5.39,2.94,0.969,1.41
CAAACTAGGTCACAGAGTTCAAAGTCCGTGCGTA,8.6,9.07,5.41,5.72,4.68,6.97,14.2,5.88,1.27,4.91,4.74,6.06,6.71,4.25,5.69,4.03,1.96,9.52
ATACCAAGGTGATCGTGAGGTCCTTGATACTAAC,0.257,0.989,0.0116,-0.0653,-0.043,0.241,0.00841,0.662,0.0164,0.729,0.337,0.376,0.386,0.0286,0.487,1.94,0.903,0.291
ATCTCTAGGTAACAAGTACAGTGAAAGAGAGGAC,2.78,2.91,1.63,0.83,0.76,0.221,0.657,0.485,1.28,0.624,0.631,0.905,0.824,-0.118,0.349,1.12,0.739,0.41
CCTACTGGGCCATTCAGAGGTCATTGGTCATATG,3.85,4.26,-0.0478,0.266,1.61,4.57,2.34,4.46,0.727,3.03,4.14,4.18,2.64,0.884,3.6,3.14,1.34,3.34
ATTACAGGGTCACTAGGCCAGAGTAGGTACGAAT,3.81,5.92,2.92,2.81,2.63,3.43,0.344,4.32,1.19,4.46,3.38,5.4,5.25,2.67,5.24,3.48,1.5,2.93
ATACCAAGGTGATCGTGAGATCGTTGATACTAAC,0.453,1.18,0.758,0.465,0.145,-0.151,-0.339,0.227,0.462,0.492,0.108,0.309,0.133,0.00637,0.0742,0.704,0.421,0.0841
ACTAGCAGGCCAATGGTCACTCAAGATTAGTCCG,0.92,0.714,-0.0875,-0.449,0.0967,-0.626,-0.69,-0.449,-0.683,0.677,0.496,0.131,0.545,-0.107,0.0416,-0.312,-0.672,-0.707
ACTTACGCGTCAACGAGGTTATAGCACGCGTATA,-0.0489,0.00944,0.527,-0.0395,0.374,1.04,-0.0402,1.15,0.181,0.516,0.406,0.413,0.22,0.579,1.09,1.52,0.379,0.536
